Results published in PubChem BioAssay (Tox21).
Where “and” joins values, the source holds several entries; their conditions need not be identical. Equal values may be shown once. Inconclusive results are not listed. Where a call stands in place of a potency, no number is given. The source holds several records for some structures; these can differ, active in one and inactive in another. Calls of active or inactive are those of the source. The call rests on the fitted dose curve; in most records, active means well fitted curve in the direction sought with a large enough effect in the repeat runs; inconclusive means weak or mixed curves; inactive means no such curve, though single readings can be large; an effect the other way counts as inactive or inconclusive.

Assay: qHTS assay for identifying genotoxic compounds that show differential cytotoxicity against isogenic chicken DT40 cell lines with known DNA damage response pathways - Rev3 mutant cell line (AID 743014); further: nearly all actives have a fitted effect of over 55% in size
Settings: chicken DT40 Rev3-/- viability, CellTiter-Glo, 40 h; series mostly up to 68.4 µM
Potency means the concentration at half of the fitted maximal effect.

SMILES | Potency
CCCCOCCOC(=O)c1ccccc1C(=O)OCCOCCCC | 42.4 µM (active) and 27.3 µM (active)
O=C(O)CP(=O)(O)O | inactive
O=C(Nc1ccccc1SSc1ccccc1NC(=O)c1ccccc1)c1ccccc1 | 1.38 µM (active) and 1.72 µM (active)
CC(N)=O | inactive
Cc1cccc(O)c1C | inactive
[Cl][In]([Cl])[Cl] | inactive
BrC1CCC(Br)C(Br)CCC(Br)C(Br)CCC1Br (centres undefined) | inactive and 41.1 µM (active)
Nc1nc(=S)c2[nH]cnc2[nH]1 | 1.88 µM (active) and 1.33 µM (active) and 686 nM (active)
O=C(Oc1ccccc1)c1ccccc1O | inactive
CC(C)CCOCc1ccccc1 | inactive
Cc1ccc(-c2cc(C(F)(F)F)nn2-c2ccc(S(N)(=O)=O)cc2)cc1 | 21.1 µM (active) and 54.3 µM (active) and 24.3 µM (active)
CN(C)c1ccc(C(=C2C=CC(=[N+](C)C)C=C2)c2ccccc2)cc1 | 1.19 µM (active) and 7.7 nM (active)
CCCCC/C=C/CC1CC(=O)OC1=O (centres undefined) | inactive
C=CC(=O)OCCCCCCOC(=O)C=C | 55.1 µM (active) and 30.6 µM (active)
O=C1OC2(c3ccc(O)cc3Oc3cc(O)ccc32)c2ccccc21 | inactive
CCC(C)(Oc1ccc(C2(c3ccc(OC(C)(CC)C(=O)O)cc3)CCCCC2)cc1)C(=O)O (centres undefined) | inactive
O=Cc1ccc(Cl)cc1 | inactive

SMILES | Potency
Cc1ccnc2c1NC(=O)c1cccnc1N2C1CC1 | inactive
O=Nc1ccc(Nc2ccccc2)cc1 | 1.23 µM (active) and 1.72 µM (active)
CC1=C(C=O)C(C)(C)CC=C1 | inactive
CC[C@H]1CN2CCc3cc(OC)c(OC)cc3[C@@H]2C[C@@H]1C[C@H]1NCCc2cc(OC)c(OC)cc21 | 23.7 nM (active) and 19.4 nM (active)
CC(C)(C)c1cc(C(C)(C)C)c(O)c(C(C)(C)C)c1 | inactive
Nc1cc(S(=O)(=O)O)cc2cc(S(=O)(=O)O)cc(O)c12 | inactive and 24.3 µM (active)
CC(C)(C)c1ccccc1 | inactive
O=C(O)CCc1ccccc1 | inactive
CCC[C@H](N[C@@H](C)C(=O)N1[C@H](C(=O)O)C[C@@H]2CCCC[C@@H]21)C(=O)OCC | inactive
CN(C)c1ccc2nc3ccc(=[N+](C)C)cc-3sc2c1 | 750 nM (active) and 587 nM (active) and 686 nM (active)
CCCCC(CC)COC(=O)CC(C(=O)OCC(CC)CCCC)S(=O)(=O)O (centres undefined) | inactive
Nc1nc2ccccc2[nH]1 | inactive
Cc1ccc(S(=O)(=O)Oc2ccc(N=Nc3ccc(-c4ccc(N=Nc5c(O)ccc6cc(S(=O)(=O)O)cc(S(=O)(=O)O)c56)c(C)c4)cc3C)cc2)cc1 | 27.4 µM (active) and 17.8 µM (active)
CC[C@@H](N)CO | inactive
Cc1cc(C(C)(C)C)c(O)c(C(C)(C)C)c1 | inactive and 30.6 µM (active)
CCN(CC)C(=O)Nc1ccc(OCC(O)CNC(C)(C)C)c(C(C)=O)c1 (centres undefined) | inactive

Assay: qHTS assay for identifying genotoxic compounds that show differential cytotoxicity against isogenic chicken DT40 cell lines with known DNA damage response pathways - Rad54/Ku70 mutant cell line (AID 743015); further: nearly all actives have a fitted effect of over 60% in size
Settings: DT40 Rad54/Ku70 mutant viability, CellTiter-Glo, 40 h; series mostly up to 66.8 µM

SMILES | Potency
CCCCOCCOC(=O)c1ccccc1C(=O)OCCOCCCC | 42.4 µM (active) and 61.1 µM (active)
O=C(O)CP(=O)(O)O | inactive
O=C(Nc1ccccc1SSc1ccccc1NC(=O)c1ccccc1)c1ccccc1 | 2.45 µM (active) and 1.72 µM (active)
CC(N)=O | inactive
NC12CC3CC(CC(C3)C1)C2 | inactive
Cc1cccc(O)c1C | inactive
[Cl][In]([Cl])[Cl] | inactive
BrC1CCC(Br)C(Br)CCC(Br)C(Br)CCC1Br (centres undefined) | inactive and 25.9 µM (active)
Nc1nc(=S)c2[nH]cnc2[nH]1 | 1.33 µM (active) [middle of 4 runs]
O=C(Oc1ccccc1)c1ccccc1O | inactive and 61.1 µM (active)
CC(C)CCOCc1ccccc1 | inactive
Cc1ccc(-c2cc(C(F)(F)F)nn2-c2ccc(S(N)(=O)=O)cc2)cc1 | 29.8 µM (active) and 54.3 µM (active) and 24.3 µM (active)
CN(C)c1ccc(C(=C2C=CC(=[N+](C)C)C=C2)c2ccccc2)cc1 | 1.5 µM (active) and 10.9 nM (active)
CCCCC/C=C/CC1CC(=O)OC1=O (centres undefined) | inactive
C=CC(=O)OCCCCCCOC(=O)C=C | 69.4 µM (active) and 24.3 µM (active)
Cc1occc(=O)c1OC(=O)C(C)C | inactive
O=C1OC2(c3ccc(O)cc3Oc3cc(O)ccc32)c2ccccc21 | inactive
CCC(C)(Oc1ccc(C2(c3ccc(OC(C)(CC)C(=O)O)cc3)CCCCC2)cc1)C(=O)O (centres undefined) | inactive

SMILES | Potency
O=Cc1ccc(Cl)cc1 | inactive
Cc1ccnc2c1NC(=O)c1cccnc1N2C1CC1 | inactive
CC(=O)OCC1=C(C(=O)O)N2C(=O)[C@@H](NC(=O)Cc3cccs3)[C@H]2SC1 | inactive
O=Nc1ccc(Nc2ccccc2)cc1 | 3.08 µM (active) and 2.17 µM (active)
CC1=C(C=O)C(C)(C)CC=C1 | inactive
CC[C@H]1CN2CCc3cc(OC)c(OC)cc3[C@@H]2C[C@@H]1C[C@H]1NCCc2cc(OC)c(OC)cc21 | 23.7 nM (active) and 21.8 nM (active)
CC(C)(C)c1cc(C(C)(C)C)c(O)c(C(C)(C)C)c1 | inactive
Nc1cc(S(=O)(=O)O)cc2cc(S(=O)(=O)O)cc(O)c12 | inactive and 61.1 µM (active)
CC(C)(C)c1ccccc1 | inactive
O=C(O)CCc1ccccc1 | inactive
CCC[C@H](N[C@@H](C)C(=O)N1[C@H](C(=O)O)C[C@@H]2CCCC[C@@H]21)C(=O)OCC | inactive
CN(C)c1ccc2nc3ccc(=[N+](C)C)cc-3sc2c1 | 422 nM (active) and 262 nM (active) and 386 nM (active)
CCCCC(CC)COC(=O)CC(C(=O)OCC(CC)CCCC)S(=O)(=O)O (centres undefined) | inactive and 43.3 µM (active)
Nc1nc2ccccc2[nH]1 | inactive
Cc1ccc(S(=O)(=O)Oc2ccc(N=Nc3ccc(-c4ccc(N=Nc5c(O)ccc6cc(S(=O)(=O)O)cc(S(=O)(=O)O)c56)c(C)c4)cc3C)cc2)cc1 | 54.7 µM (active) and 11.2 µM (active)
CC[C@@H](N)CO | inactive
Cc1cc(C(C)(C)C)c(O)c(C(C)(C)C)c1 | inactive and 27.3 µM (active)
CCN(CC)C(=O)Nc1ccc(OCC(O)CNC(C)(C)C)c(C(C)=O)c1 (centres undefined) | inactive
